Measurements as given in PubChem BioAssay (Tox21).
Results filed as inconclusive are left out. A call without a number means that no potency is given here. A number with no mark means an inactive call. The source made the active and inactive calls. Unless noted, calls follow the shape of the dose curve; as a rule, active = well fitted curve in the direction sought with a large enough effect in the repeat runs; inconclusive = weak or mixed curves; inactive = no such curve, though single readings can be large; an effect the other way counts as inactive or inconclusive.

Key:
[1] = qHTS assay to identify aromatase inhibitors - cell viability counter screen (AID 743084);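 also: cells stimulated with testosterone during compound exposure; nearly all actives have a fitted effect of over 55% in size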
[2] = molecular target: Aryl hydrocarbon receptor (Homo sapiens) (UniProt P35869); test: qHTS assay to identify small molecule that activate the aryl hydrocarbon receptor (AhR) signaling pathway (AID 743085); also: nearly all actives have a fitted effect of over 15% in size; also: potency is read from the fitted curve at half-maximal effect;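 as to activation: HG2L7.5c1 human HepG2 liver cells with stably integrated DRE-driven firefly reporter; series mostly up to about 70 µM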
Chain of Aryl hydrocarbon receptor (Homo sapiens) (P35869 whole entry, looked up): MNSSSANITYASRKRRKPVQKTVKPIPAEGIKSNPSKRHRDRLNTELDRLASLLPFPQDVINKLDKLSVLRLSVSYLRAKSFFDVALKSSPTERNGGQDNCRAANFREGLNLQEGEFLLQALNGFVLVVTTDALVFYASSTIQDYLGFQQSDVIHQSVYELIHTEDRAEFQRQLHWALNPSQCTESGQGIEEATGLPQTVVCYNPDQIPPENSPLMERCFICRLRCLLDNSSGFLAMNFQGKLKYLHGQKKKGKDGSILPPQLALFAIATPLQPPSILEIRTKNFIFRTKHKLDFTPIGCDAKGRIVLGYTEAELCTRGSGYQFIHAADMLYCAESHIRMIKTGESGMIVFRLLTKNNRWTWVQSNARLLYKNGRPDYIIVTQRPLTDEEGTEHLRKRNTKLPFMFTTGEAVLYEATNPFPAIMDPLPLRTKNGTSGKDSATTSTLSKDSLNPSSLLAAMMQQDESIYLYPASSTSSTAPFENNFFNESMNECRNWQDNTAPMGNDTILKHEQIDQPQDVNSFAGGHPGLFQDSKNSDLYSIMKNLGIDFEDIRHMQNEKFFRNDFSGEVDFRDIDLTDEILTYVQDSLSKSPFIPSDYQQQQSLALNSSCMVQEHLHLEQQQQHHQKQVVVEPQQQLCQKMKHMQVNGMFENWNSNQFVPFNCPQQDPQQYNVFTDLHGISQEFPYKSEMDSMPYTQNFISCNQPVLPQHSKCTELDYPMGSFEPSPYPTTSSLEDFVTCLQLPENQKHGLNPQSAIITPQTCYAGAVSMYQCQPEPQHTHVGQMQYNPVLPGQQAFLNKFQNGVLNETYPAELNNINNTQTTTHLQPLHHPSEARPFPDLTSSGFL
In short: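 24 h compound exposure, 37C, HepG2-derived HG2L7.5c1 cells with DRE-responsive luciferase. Readouts: fluorescence viability, then luminescence at room temperature after 30 min.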

[3] = qHTS assay to identify small molecule that activate the aryl hydrocarbon receptor (AhR) signaling pathway - cell viability counter screen (AID 743086);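 also: HepG2 liver cells carrying the AhR DRE luciferase reporter; series mostly up to about 70 µM; nearly all actives have a fitted effect of over 45% in size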
In short: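 HepG2-AhR-luc (HG2L7.5c1) cells, 4000/well, were preincubated 5 h at 37C, exposed to compound in qHTS format for 24 hr at 37C, then given CellTiter-Fluor for 30 min; viability was read as fluorescence in the reporter wells.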

[4] = molecular target: Peroxisome proliferator-activated receptor gamma (Homo sapiens) (UniProt P37231); test: qHTS assay to identify small molecule agonists of the peroxisome proliferator-activated receptor gamma (PPARg) signaling pathway (AID 743094; active = well fitted activation curve with a large enough effect in the signal ratio in the repeat runs, not every such curve was filed as active; the % refers to the signal ratio)
Chain of Peroxisome proliferator-activated receptor gamma (Homo sapiens) (P37231 whole entry, looked up): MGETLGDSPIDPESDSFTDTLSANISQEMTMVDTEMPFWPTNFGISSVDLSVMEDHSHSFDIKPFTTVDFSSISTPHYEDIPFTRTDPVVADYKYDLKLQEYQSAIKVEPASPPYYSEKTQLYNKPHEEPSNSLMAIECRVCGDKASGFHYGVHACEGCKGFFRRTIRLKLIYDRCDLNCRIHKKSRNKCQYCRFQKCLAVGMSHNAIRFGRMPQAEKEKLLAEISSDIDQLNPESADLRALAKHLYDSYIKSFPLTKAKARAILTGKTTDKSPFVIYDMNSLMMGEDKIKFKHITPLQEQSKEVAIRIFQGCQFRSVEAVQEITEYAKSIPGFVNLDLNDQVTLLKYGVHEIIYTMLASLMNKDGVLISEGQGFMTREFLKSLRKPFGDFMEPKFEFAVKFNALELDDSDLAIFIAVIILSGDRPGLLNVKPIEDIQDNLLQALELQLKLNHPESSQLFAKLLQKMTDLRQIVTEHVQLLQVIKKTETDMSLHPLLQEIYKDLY
In short: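 GeneBLAzer PPARg UAS-bla HEK293H cells were plated, rested 5 h, then exposed to compounds for 17 h at 37C. Beta-lactamase activity was read by LiveBLAzer B/G FRET substrate fluorescence after 1 h at room temperature.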

[5] = molecular target: Peroxisome proliferator-activated receptor gamma (Homo sapiens) (UniProt P37231); test: qHTS assay to identify small molecule antagonists of the peroxisome proliferator-activated receptor gamma (PPARg) signaling pathway (AID 743191; calls by dose curve; also: series mostly up to about 63 µM; nearly all actives have a fitted effect of over 30% in size)
In short: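 GeneBLAzer PPARg UAS-bla HEK293H cells carrying a UAS-driven beta-lactamase reporter were plated at 3000 cells/well, preincubated 5 h at 37C, then given compound for 17 h at 37C; LiveBLAzer B/G FRET substrate was read after 1 h at room temperature.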

[6] = qHTS assay to identify small molecule antagonists of the peroxisome proliferator-activated receptor gamma (PPARg) signaling pathway - cell viability counter screen (AID 743194); also: nearly all actives have a fitted effect of over 55% in size
In short: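 PPARg-UAS-bla HEK293H cells were plated, rested 5 h at 37 C, then treated with compounds plus rosiglitazone (50 nM final) for 17 h at 37 C; viability was then read by CellTiter-Glo luminescence after 30 min at room temperature.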

[7] = qHTS assay for small molecule agonists of the antioxidant response element (ARE) signaling pathway (AID 743202; active = well fitted activation curve with a large enough effect in the signal ratio in the repeat runs, not every such curve was filed as active; the % refers to the signal ratio)
In short: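 Read-out: LiveBLAzer B/G FRET substrate fluorescence after 2 h at room temperature, following 16 h compound treatment at 37 C of HepG2 cells carrying an ARE-driven beta-lactamase reporter.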

[8] = qHTS assay for small molecule agonists of the antioxidant response element (ARE) signaling pathway - cell viability counter screen (AID 743203; calls by dose curve; also: nearly all actives have a fitted effect of over 55% in size)
In short: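 ARE-bla HepG2 cells were plated, rested 5 h at 37C/5% CO2, then exposed to compounds in DMSO for 16 h. Viability was read as CellTiter-Glo luminescence after 30 min at room temperature, in the same wells as the ARE screen.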

[9] = qHTS assay for small molecule activators of the heat shock response signaling pathway - cell viability counter screen (AID 743209); also: nearly all actives have a fitted effect of over 50% in size
In short: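 HSE-bla HeLa cells plated overnight, then exposed to Tox21 compounds (23 nL in DMSO) for 5 h at 37 C. After the bla reporter read, CellTiter-Glo was added in the same wells and luminescence read after 30 min at room temperature.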

[10] = qHTS assay for small molecule activators of the heat shock response signaling pathway (AID 743210; active = well fitted activation curve with a large enough effect in the signal ratio in the repeat runs, with a control signal flat, not every such curve was filed as active; the % refers to the signal ratio; also: series mostly up to about 63 µM)
In short: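 HSE-bla HeLa cells (beta-lactamase reporter under heat shock response elements) were exposed to compounds for 5 h at 37 C, then loaded with LiveBLAzer B/G FRET substrate for 2.5 h at room temperature before fluorescence reading.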

SMILES | Potency [1] | Potency [2] | Potency [3] | outcome [4] | Potency [5] | outcome [6] | Potency [7] | outcome [8] | outcome [9] | outcome [10]
O=C(CS(=O)Cc1ccco1)NC/C=C\COc1cc(CN2CCCCC2)ccn1 (stereo not given) | inactive | inactive | inactive | inactive | inactive | inactive | inactive | inactive | inactive | inactive
CC(S)C(=O)NCC(=O)O (stereo not given) | inactive | inactive | inactive | inactive | inactive | inactive | inactive | inactive | inactive | inactive
CN1C(C)(C)CCCC1(C)C | inactive | inactive | inactive | inactive | inactive | inactive | inactive | inactive | inactive | inactive
C[C@H](CCC(=O)O)[C@H]1CC[C@H]2[C@@H]3C(=O)C[C@@H]4CC(=O)CC[C@]4(C)[C@H]3CC(=O)[C@]12C | inactive | inactive | inactive | inactive | inactive | inactive | inactive | inactive | inactive | inactive
O=C(O)CCSSCCC(=O)O | inactive | inactive | inactive | inactive | inactive | inactive | inactive | inactive | inactive | inactive
COP(=O)(OC)OC(c1ccc(Cl)cc1)P(=O)(OC)OC (stereo not given) | inactive | inactive | inactive | inactive | inactive | inactive | inactive | inactive | inactive | 
Cc1cc(Cl)c(C)cc1Cl | inactive | inactive | inactive | inactive | inactive | inactive | inactive | inactive | inactive | inactive
CN=C(NC#N)Nc1ccc(C2=NNC(=O)CC2C)cc1 (stereo not given) | inactive | inactive | inactive | inactive | inactive | inactive | inactive | inactive | inactive | inactive
CC(COC(C)(C)C)OCCCO (stereo not given) | inactive | inactive | inactive | inactive | inactive | inactive | inactive | inactive | inactive | inactive
Cc1c(I)c(=O)n(-c2ccccc2)n1C | inactive | inactive | inactive | inactive | inactive | inactive | inactive | inactive | inactive | inactive
CCOCCOCCOCC | inactive | inactive | inactive | inactive | inactive | inactive | inactive | inactive | inactive | inactive
Nc1nnc(-c2cccc(Cl)c2Cl)c(N)n1 | inactive | inactive | inactive | inactive | inactive | inactive | inactive | inactive | inactive | inactive
NNc1nnc(NN)c2ccccc12 | inactive | 29.8 µM (active) | inactive | inactive | inactive | inactive | inactive | inactive | inactive | inactive
CNC(=O)[C@H]1O[C@@H](n2cnc3c(NCc4cc(Cl)ccc4OCc4cc(C)no4)ncnc32)[C@H](O)[C@@H]1N | inactive | inactive | inactive | inactive | inactive | inactive | inactive | inactive | inactive | inactive
CC(CC=O)CCCC(C)(C)O (stereo not given) | inactive | inactive | inactive | inactive | inactive | inactive | inactive | inactive | inactive | inactive
CC(CO)c1ccccc1 (stereo not given) | inactive | inactive | inactive | inactive | inactive | inactive | inactive | inactive | inactive | inactive
O=S(=O)(O)CCN1CCN(CCO)CC1 | inactive | inactive | inactive | inactive | inactive | inactive |  | inactive | inactive | inactive
CCc1ccc(C=O)cc1 | inactive | inactive | inactive | inactive | inactive | inactive | inactive | inactive | inactive | inactive
CCOC(=O)c1ncn2c1CN(C)C(=O)c1cc(F)ccc1-2 | inactive | inactive | inactive | inactive | inactive | inactive | inactive | inactive | inactive | inactive
O=S(=O)(O)c1ccc2cc(O)c(S(=O)(=O)O)cc2c1 | inactive | inactive | inactive | inactive | inactive |  | inactive | inactive | inactive | inactive
FC(F)(F)c1ccccc1-n1ccnc1 | inactive | inactive | inactive | inactive | inactive | inactive |  | inactive | inactive | inactive
CCNC(=O)C1CC(C)CCC1C(C)C (stereo not given) | inactive | inactive | inactive | inactive | inactive | inactive |  | inactive | inactive | inactive
COC(=O)CCc1ccc(OCC(O)CNC(C)C)cc1 (stereo not given) | inactive | inactive | inactive | inactive | inactive | inactive | inactive | inactive | inactive | inactive
